Records with an inconclusive call do not appear. A number with no mark means an inactive call. Calls of active or inactive are those of the source. Calls come from the whole dose curve; as a rule, active = well fitted cell-killing curve with a large enough effect; inconclusive = small, poorly fitted or top-dose-only effect, or effect the other way; inactive = flat fitted curve, though single readings scatter. *1 amine or outer side, *2 acyl side, *3 side chain or, on linkers, in order; H or OH if unused. Where a SMILES comes first, the peptide text is derived from it. [ ]: non-standard residue; d: D form. X4 = CC(C)=CCc1cc(C(O)C(N[*:1])C(=O)[*:2])ccc1O
Tested on: C33A
Test: Primary qHTS to identify gynecologic anti-cancer compounds using libraries of approved drugs and bioactive compounds (AID 1345084); note: nearly all actives have a fitted effect of over 55% in size
Settings: Gynecologic cancer cell panel viability, ATPlite luminescence, 48 h; series mostly up to 57.5 µM; activity change, negative = cytotoxicity: at the top concentration
How it was run: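 Luminescence from the ATPlite ATP-monitoring reagent indicates viable cell number; lower signal means cytotoxicity. Cells received compound 16 h after seeding and were exposed for 48 h across five concentrations.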
% is set by controls: 0 for no effect and ±100 for the full control effect; potency is the fitted concentration of half-maximal effect.

Row | Compound | activity change, negative = cytotoxicity | Potency
1 | COC(=O)CC(C)(O)CC(=O)OCc1ccc(O[C@@H]2O[C@H](CO)[C@@H](O)[C@H](O)[C@H]2O)cc1 (stereo partly specified) | 0.146% [at 25.3 µM] | –
2 | CC(Cc1cc2c(c(C(N)=O)c1)N(CCCO)CC2)NCCOc1ccccc1OCC(F)(F)F (stereo unspecified) | -16.6% | –
3 | O=C1CCC=CC1(O)C(=O)OCc1ccccc1O[C@@H]1O[C@H](CO)[C@@H](O)[C@H](O)[C@H]1O (stereo partly specified) | -14.2% [at 25.3 µM] | –
4 | Cc1ccccc1C#Cc1ccc(CCC(=O)O)cc1 | -41% | –
5 | C=C1C(O)CC2C(C(=O)O)=COC(O[C@@H]3O[C@H](COC(=O)/C=C/c4ccc(O)cc4)[C@@H](O)[C@H](O)[C@H]3O)C12 (stereo partly specified) | -2% [at 25.3 µM] | –
6 | O=C(OC1C=C(CO)C2C(OC3OC(CO)C(O)C(O)C3O)OC=CC12)c1ccc(O)cc1 (stereo unspecified) | -0.428% [at 25.3 µM] | –
7 | COC(=O)CC(O)CC(O)/C=C/c1c(C)ccc2c1C(O)CC(C)C2 (stereo unspecified) | 2.44% [at 38.5 µM] | –
8 | COc1cc(O)c2c(c1)C1=C[C@H](O)[C@@H](O)C[C@]1(C)OC2=O | -1.85% | –
9 | CC(C)c1ccc(CO)cc1O[C@@H]1O[C@H](CO)[C@@H](O)[C@H](O)[C@H]1O | 9.73% [at 38.5 µM] | –
10 | CC(=O)O[C@@H]1[C@H](O)[C@@H](O[C@@H]2O[C@@H](C)[C@H](O[C@@H]3OC[C@@H](O)[C@H](O[C@@H]4OC[C@@H](O)[C@H](O)[C@H]4O)[C@H]3O)[C@@H](O[C@@H]3O[C@H](CO)[C@@H](O)[C@H](O)[C@H]3O)[C@H]2O)[C@H](OC(=O)[C@]23CCC(C)(C)C[C@H]2C2=CCC4[C@@]5(C)CC[C@H](O[C@@H]6O[C@H](C(=O)O)[C@@H](O)[C@H](O[C@@H]7OC[C@@H](O)[C@H](O)[C@H]7O)[C@H]6O[C@@H]6O[C@H](CO)[C@H](O)[C@H](O)[C@H]6O)[C@@](C)(C=O)C5CC[C@@]4(C)[C@]2(C)CC3)O[C@@H]1C (stereo partly specified) | 0.359% [at 6.55 µM] | –
11 | C/C=C(\C)C(=O)O[C@@H]1CC2[C@@H](CC=C3C[C@@H](O[C@H]4C[C@H](OC)[C@H](O[C@H]5C[C@H](OC)[C@H](O[C@@H]6O[C@H](C)[C@@H](O[C@H]7C[C@H](OC)[C@H](O[C@@H]8O[C@H](CO)[C@@H](O)[C@H](O)[C@H]8O)[C@@H](C)O7)[C@H](OC)[C@H]6O)[C@@H](C)O5)[C@@H](C)O4)CC[C@@]32C)[C@@]2(O)CC[C@H](C(C)=O)[C@@]12C (stereo partly specified) | 1.36% [at 6.55 µM] | –
12 | C=C(CCC1=C(C)[C@H]2[C@H](CC3[C@@H]4CC=C5C[C@@H](O)C[C@@H](O)[C@]5(C)C4[C@H](O)C[C@@]32C)O1)CO[C@@H]1O[C@H](CO)[C@@H](O)[C@H](O)[C@H]1O (stereo partly specified) | – | 1260 nM (active)
13 | C[C@@H]1CC[C@@]2(OC1)O[C@H]1C[C@H]3[C@@H]4CC=C5C[C@@H](O)CC[C@]5(C)[C@H]4CC[C@]3(C)[C@H]1[C@@H]2C | 13.4% [at 25.3 µM] | –
14 | COC1=CC(=O)CC(C)C12Oc1cc(OC)cc(O)c1C2=O (stereo unspecified) | -2.55% | –
15 | CC(C)(C)NS(=O)(=O)c1cncc(-c2cc(F)c3nc(N)nn3c2)c1 | -0.862% | –
16 | CC(C)=CCc1cc(C(O)C2NC(=O)CNC(=O)C(Cc3c[nH]c4ccccc34)NC(=O)C3CCCN3C(=O)CNC(=O)C(C(C)C)NC(=O)CNC2=O)ccc1O (stereo unspecified) (cyclo(G[X4]GVGPW); configuration not given here) | 7.59% [at 11.6 µM] | –

Row | Compound | activity change, negative = cytotoxicity | Potency
17 | Cc1cc(N2CCN([C@@H]3CN[C@H](C(=O)N4CCSC4)C3)CC2)n(-c2ccccc2)n1 | -3.52% | –
18 | CC(=O)N1CCN(Cc2ccc([C@H](C)Nc3nccc(N4C(=O)OC[C@@H]4C(C)C)n3)cc2)CC1 | -2.2% | –
19 | C/C(=C\CCC(C)CCO)C(=O)OC1(C)CCC2C(C(=O)O)=COC(OC3OC(CO)C(O)C(O)C3O)C21 (stereo unspecified) | 8.53% [at 25.3 µM] | –
20 | Cc1cc(C(N)=O)ccc1-n1c(CCC(=O)O)ccc1-c1ccc(-n2ccnc2)cc1 | 0.777% | –
21 | NC(=O)c1csc(C2OC(CO)C(O)C2O)n1 (stereo unspecified) | 22.1% | –
22 | COc1c2c(c(CO)c3c1C(=O)OC3)OC1(C)CCC3(O)C(C)(C)OC(=O)CCC3(C)C1C2 (stereo unspecified) | 1.58% [at 25.3 µM] | –
23 | CC1=C(C)C(=O)OC(C(C)C2CCC3C4CC=C5CC(OC6OC(COC7OC(CO)C(O)C(O)C7O)C(O)C(O)C6O)CC(O)C5(C)C4CCC23C)C1 (stereo unspecified) | -19.9% [at 25.3 µM] | –
24 | O=C(NCc1cccc(O)c1)c1cc2cc(F)ccc2[nH]1 | -3.66% | –
25 | CCOc1cc(CC(=O)NC(CC(C)C)c2ccccc2N2CCCCC2)ccc1C(=O)O (stereo unspecified) | 5.6% | –
26 | CC1(C)CC2C(C1)C(C)(O)C13CC1(COC3=O)C2O (stereo unspecified) | -2.59% | –
27 | NC1(C(=O)NC(CCO)c2ccc(Cl)cc2)CCN(c2ncnc3[nH]ccc23)CC1 (stereo unspecified) | – | 2240 nM (active)
28 | COC(=O)c1ccnc(-c2cc(C(=O)NCCc3ccccc3)ccn2)c1 | 6.86% | –
29 | COC(=O)c1cc(OC)cc(OC)c1C(=O)c1c(OC)cc2c(c1O)C1CCCC(C)(O2)O1 (stereo unspecified) | 7.09% [at 25.3 µM] | –
30 | O=C(O)CC1CCC(c2ccc(-c3ccc4nc(C(=O)NCc5ccc(OC(F)(F)F)cc5)cn4c3)cc2)CC1 (stereo unspecified) | 9.94% | –
31 | COc1cc2occc2c(O[C@@H]2O[C@H](CO)[C@@H](O)[C@H](O)[C@H]2O)c1CCC(=O)O | 6.39% [at 25.3 µM] | –

— PubChem BioAssay (NCATS)
